Laboratory results taken from PubChem BioAssay AID1117267 (The Scripps Research Institute Molecular Screening Center, 2014).
The whole screen tested about 92,000 compounds, of which about 1,200 (1.3%) were called active. The sample holds actives, similar compounds and a random draw of the others, so the mix is not that of the screen.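 How the source made its calls: active means activation above the mean of all tested compounds plus 3 SD (cut at about 9.5% in these data); inactive means the rest.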

Assay: TTR transcription activators in neuroblastoma reporter cells, primary screen, cell-based, luminescence, SH-SY5Y, TTR promoter Gaussia luciferase (AID 1117267);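 further: cells exposed to compounds for one day before reading; 0% = median of all test compound wells on the plate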
Settings: at 16.7 µM, stronger effect = higher value, 100% = recombinant luciferase protein wells

activation, active:
O=C1c2cccc(OCC(=O)N3N=C(c4cccs4)CC3c3ccc(F)cc3)c2CCN1Cc1ccccc1 (stereo not given) 11.2%, Brc1ccc(/C=N/N2CCN(C3c4ccccc4-c4ccccc43)CC2)s1 19.4%, O=C1CN(C(=O)COC(=O)C2CC(=O)N(Cc3ccco3)C2)c2ccccc2N1 (stereo not given) 12.4%, C/C(CC(=O)Nc1ccc(N(C)C)cc1)=N\NC(=O)c1ccccc1F 15.4%, O=C(Nc1cccc(O)c1)c1ccc(C(=O)c2ccccc2)o1 15.8%, CCCCCc1ccc(-c2cn(Cc3ccc4ccccc4c3)nn2)cc1 10.7%, C(=N\n1cnnc1)/c1cccnc1 9.82%, O=C(NNC1=NCCC1)c1cccc(S(=O)(=O)N2CCCCC2)c1 12%, CCOC(=O)c1c(-c2ccccc2)oc2ccc(OCC(N)=O)cc12 10%, O=C(Nc1ccccc1C(=O)N1CCCCCC1)c1ccccc1Cl 21.4%, N#Cc1ccc(CSc2nnc(-c3ccccn3)n2-c2ccc(Cl)cc2)cc1 28%, COc1ccccc1N1CCN(Cc2cc(OC)c3c(c2)OCO3)CC1 16.9%, O=S(=O)(NCCCN1CCOCC1)c1ccc(F)c(Cl)c1 14.3%, Cc1nc(Nc2ccc3c(c2)OCCO3)c2nnn(Cc3ccccc3Cl)c2n1 11.8%, Cc1cc(C)c2nc3nc(C)cc(C)c3c(N)c2c1 13.6%, COc1ccc(C2c3ccc(O)cc3Oc3ncn(CCCO)c(=N)c32)cc1OC (stereo not given) 9.86%, Cc1cc(C)c(C#N)c(N2CCC(C(N)=O)CC2)n1 14.3%, Cc1nc(-c2ccc(Cl)cc2)sc1C(=O)NN 35.4%, COc1cc(C(C)=O)ccc1OC(C)C(=O)Nc1ccc(S(=O)(=O)N2CCCC2)cc1 (stereo not given) 10%, CCOC(=O)c1c(NC(=O)c2ccc(Br)o2)sc2c1CCCC2 12.3%

activation, inactive:
CCc1ccccc1OCC(=O)Nc1ccc(C)c(S(=O)(=O)N2CCCCCC2)c1 -2%, COc1ccccc1N1CCN(Cc2nnnn2CCc2ccccc2)CC1 -0.88%, Cc1cccc(NC(=O)c2cccc(C(F)(F)F)c2)c1 0.86%, CCc1cc2c(NC(Cc3ccccc3)C(=O)O)ncnc2s1 (stereo not given) 0.89%, C(#CCN1CCOCC1)CCCN1CCOCC1 0.16%, COc1ccc2c(c1)O/C(=C\c1ccccc1O)C2=O -0.14%, COc1cc(NS(=O)(=O)c2ccc(NC(=O)c3ccc([N+](=O)[O-])cc3)cc2)ncn1 -0.02%, COc1cccc2cc(/C(C)=N/NC(=O)c3ccco3)oc12 1.86%, O=C(Nc1ccc(C(=O)O)cc1)/C(=C\c1ccccc1)NC(=O)c1ccc(Br)cc1 0.53%, CCOC(=O)COc1ccc([N+](=O)[O-])cc1 0.43%, COc1ccc(CNc2nccs2)cc1 -0.05%, O=c1c2c3c(sc2n(CCN2CCCC2)c(=O)n1Cc1ccccc1)CCCCC3 1.57%, CSCCC(c1nnnn1Cc1ccccc1)N1CCN(C/C=C/c2ccccc2)CC1 (stereo not given) -2.08%, CCOC(=O)c1c(C)oc2cc(Sc3ccccc3)c(O)c(O)c12 -2.74%, Cc1ccc(Sc2cc(C(=O)c3ccccc3C(=O)O)ccc2[N+](=O)[O-])cc1 1.71%, O=c1ccnc(Nc2ccc(Cl)cc2)[nH]1 1.51%, N#Cc1c(N2CCCCC2)nc(N)c2c(N)nc(SCC(=O)O)cc12 0.31%, O=C1CCN(Cc2ccc([N+](=O)[O-])cc2)CCN1[C@H](CO)Cc1ccccc1 -6.98%, CC(Oc1cccc(Cl)c1)C(=O)NC1CC(C)(C)NC(C)(C)C1 (stereo not given) -0.86%, Cc1nn(C)cc1S(=O)(=O)N1CCN(c2ccc(F)cc2)CC1 5.22%, CCOc1ncccc1C(=O)N(C)CC(=O)Nc1ccc(F)cc1 4.43%, O=C(NCc1cccc(C(F)(F)F)c1)c1cccc(S(=O)(=O)N2CCN(Cc3ccccc3)CC2)c1 -1.01%, CC(C)Cn1c(N)c(C(=O)COC(=O)C2CCCN2C(=O)c2cccs2)c(=O)n(C)c1=O (stereo not given) -0.78%, Cc1ccc(-c2cc(C(F)(F)F)n3ncc(C(=O)N4CCCCC4c4cccnc4)c3n2)cc1 (stereo not given) 0.13%, CCOc1ccc(CCN2C(=O)C(=O)N([C@@H](Cc3ccc(O)cc3)CN3CCC[C@H]3CN3C(=O)C(=O)NC[C@@H]3CC(C)C)C[C@@H]2Cc2ccccc2)cc1 2.35%, COC(=O)C[C@@H]1C=C[C@@H](NS(=O)(=O)c2cccc(OC)c2)[C@@H](CO)O1 2.56%, CCOc1ccc(NC(=O)CSc2nc3ccccc3c(=O)n2Cc2cccs2)cc1 0.62%, CCOc1ccc(-c2cc(C(=O)N/N=C/c3ccc(O)cc3)c3ccccc3n2)cc1 -0.07%, CCOC(=O)c1c(C)oc2ccc(OCC(=O)N(CC)CC)cc12 0.72%, COc1ccc(NC(=O)CCC(=O)N2CCN(S(=O)(=O)c3ccc(C)cc3)CC2)c(OC)c1 2.84%, N#Cc1ccc(CSc2nnc3ccccn23)cc1 -0.39%, COCCn1c(SCC(=O)N2CCCCCC2)nc2c(c1=O)SCC2 0.25%, COc1ccc(NS(=O)(=O)c2ccc(C(=O)Nc3c(C)n(C)n(-c4ccccc4)c3=O)cc2)cc1 -1.99%, CC(=O)Nc1ccc(C(=O)Nc2nc(-c3cc(C)n(Cc4ccccc4)c3C)cs2)cc1 -0.51%, Cc1c(NC(=O)C(=O)N/N=C/c2cccs2)c(=O)n(-c2ccccc2)n1C -1.22%, CCOC(=O)CCc1c(C)c2ccc(OCc3nn[nH]n3)c(C)c2oc1=O 3.81%, COc1ccc(C(CNC(=O)c2ccc(S(=O)(=O)Nc3ccccc3C)cc2)N2CCOCC2)cc1 (stereo not given) 0.05%, O=S(=O)(Nc1ccccn1)c1cccc(S(=O)(=O)c2ccc(Cl)cc2)c1 1.15%, COC(=O)COc1ccc2oc(=O)cc(C)c2c1 -3.29%, OC(c1ccc(F)cc1)c1ncc(-c2cccc(C(F)(F)F)c2)[nH]1 (stereo not given) 1.67%, COc1ccc(-c2cc(C(=O)N/N=C/c3cccnc3)c3ccccc3n2)c(OC)c1 -1.67%, Cc1cn(C2CC(O)C(CO)O2)c(=O)n(CCCc2ccccc2)c1=O (stereo not given) 1.94%, COc1ccccc1CC(=O)Nc1ccc(S(=O)(=O)N2CCCC2)cc1 1%, CCCNC(=O)C(=O)Nc1cc2c3c(c1)CCC(=O)N3CCC2 0.51%, COc1cccc(/C=C2\SC(=N)N(c3ccc(F)cc3)C2=O)c1 3.96%, Cc1ccc(-n2c(SCC(=O)Nc3ccc4c(c3)OCO4)nnc2-c2ccccn2)cc1 -2.71%, CC(C)N(C(=O)[C@H]1C[C@H](CC(=O)NCCC2=CCCCC2)C(=O)N2CCc3c([nH]c4cc(CCC(=O)N(C)C)ccc34)[C@]12C)C(C)C -0.83%, COc1ccccc1CNC(=O)C1CCN(S(=O)(=O)c2ccc3c(c2)OCCO3)CC1 0%, N#CCc1c[nH]c2ccc([N+](=O)[O-])cc12 1.86%, COc1ccc2c(CC(=O)OCC(=O)NC(N)=O)coc2c1 1.14%, Cn1c2ccccc2c(=O)c2c(=O)n(Cc3ccco3)c(COc3ccccc3)nc21 -1.02%, COC(=O)c1sc(N)c(C(=O)OC)c1COC(=O)CNS(=O)(=O)c1ccc(C)cc1 -1.81%, CCN(CC)CCCN=C(N)N -0.95%, CCC(C)NCCOCCOc1ccc(Br)cc1C (stereo not given) 4.02%, Cc1ccc(NC(=O)CC(=O)Nc2ccc(C)cc2)cc1 5.18%, O=C(c1cccc(S(=O)(=O)N2CCCCCC2)c1)N1CCN(Cc2ccccc2)CC1 -0.07%, COC[C@@H]1CCCN1c1ccc2c(c1)O[C@H](C)CCN(C1CC1)S2(=O)=O 1.42%, C=CCOc1ccc(/C=C2\SC(=S)N(CCC(=O)O)C2=O)cc1 0.39%, O=C(Cc1ccccc1)Nc1cccc(NC(=O)c2ccccc2)c1 -1.17%, OC(c1ccccc1)(c1ccccc1)C1CCN(CCCOc2ccccc2)CC1 -2.2%, O=C(CCC1CCN(C(=O)c2cccc(Cl)c2F)CC1)Nc1ccccc1 -1.31%, O=S1(=O)CCOC[C@H](CC2CCCCC2)N1Cc1ccc(F)cc1 0.81%, CCSc1nc(O)c(C(c2cccc(OC)c2)c2c(O)nc(SCC)[nH]c2=O)c(=O)[nH]1 1.15%, O=C(Cn1cnc2ccccc21)Nc1ccccc1-c1ccccc1 -1.54%, NC(=O)c1oc2ccccc2c1NC(=O)CS(=O)(=O)c1ccccc1 -0.61%, CC1Cc2ccccc2N1S(=O)(=O)c1cccc(C(=O)OCC(=O)N2CCOCC2)c1 (stereo not given) 2.01%, CC1=C(C(=O)N2CCOCC2)CC(CC(=O)NCc2cccc3ccccc23)C(=O)N1CCC1=CCCCC1 (stereo not given) 3.82%, Cc1nc(N2CCOCC2)sc1C(=O)NN -0.39%, COC(=O)[C@]12C[C@H](CC(=O)NCc3cccs3)C(=O)N(CCc3ccc(OC)c(OC)c3)C1=C[C@H](C(C)C)O[C@@H]2C1CC1 -0.36%, N#Cc1ccc(/C=C2\CCn3c2nc2cc(C(=O)O)ccc2c3=O)cc1 -0.49%, COc1ccc(-n2ncc3c2CC(C)(C)CC3NC(=O)CCc2c(C)noc2C)cc1 (stereo not given) -1.69%, Cn1c(=O)c(=O)n(C)c2cc(S(=O)(=O)NCCN3CCN(c4ccccc4F)CC3)ccc21 -0.31%, C=CCN(C(=O)Nc1ccc2c(c1)nc(C)n2C)c1ccccc1 5.19%, COc1ccc2[nH]c3c(=O)n(Cc4ccco4)cnc3c2c1 1.08%, COc1cc(/C=N/N2CCN(c3ccccc3)CC2)ccc1OC(C)=O 1.16%
